# Test results as given in PubChem BioAssay (NCI).
# This is part of a sample that, as a whole, favours compounds with a hit. Of some 83,000 tested, about 20% had one in any assay.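 Negative percent growth values reflect cell death: -40 means 40% of the cells present at the start died, and -100 means all died.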 Unmarked numbers belong to inactive results. The source made the active and inactive calls. The calls were made as follows: active = growth percent below 10; inactive = the rest.
# Tested on: OVCAR-3 ovarian
# Experiment: NCI-60 one-dose screen, 48 h (100 = growth as untreated, 0 = no growth, -100 = all killed)
# Details: 10 µM
row,Compound,growth
1,CCOC(=O)N/C(=C1/OCCN1C)[P+](c1ccccc1)(c1ccccc1)c1ccccc1,84.7%
2,O=C(NO)c1ccc(CNc2nc(-c3ccccc3)c3ccccc3n2)cc1,-11.3% (active)
3,Cc1cc(C)nc(NS(=O)(=O)c2ccc(N/C(N)=N/c3nccc(-c4cccs4)n3)cc2)n1,107%
4,COc1cnc2c(c1)C(=O)c1c-2n(CCCNCCO)c(=O)c2cc(OC)c(OC)cc12,3.13% (active)

# Tested on: HS 578T breast
# Experiment: as above
# Details: 10 µM
row,Compound,growth
1,Cc1ccc(C(=O)N/C(=C2/OCCN2C)[P+](c2ccccc2)(c2ccccc2)c2ccccc2)cc1,79.6%
2,CN(C)c1ccc(/C=C/c2nc3ccccc3c(=O)n2CC(=O)Nc2ccc(Cl)cc2)cc1,17.1%
3,Cc1ccc(CNC(=O)Cc2ccc3c(c2)CN(C2CCC(=O)NC2=O)C3=O)cc1 (stereo not drawn),-15.4% (active)
4,Cc1ccn2c(C(=O)c3ccccc3)cc(-c3cc(-c4ccc(N(C)C)cc4)c(C#N)c(N)n3)c2c1,33.2%
5,CCOP(=O)(OCC)O[C@H]1CCC(=O)[C@@H]2[C@H]1[C@H]1C[C@@H]3[C@@]4(C)CCCC(C)(C(=O)OC)[C@@H]4CC[C@@]23C=C1C(C)C (stereo partly drawn),59.5%
6,C#CCNC(=O)CCC(=O)OC[C@]12CC[C@@H](C(=C)C)[C@@H]1C1CC[C@@H]3[C@@]4(C)CCCNC(C)(C)[C@@H]4CC[C@@]3(C)[C@]1(C)CC2 (stereo partly drawn),14.4%
7,C/C(=N\N=C\c1ccc(N(C)C)cc1)c1ccc2c(c1)Nc1ccccc1S2,18.7%
8,O=C(Nc1ccc(Cl)c([N+](=O)[O-])c1)Nc1ccc(Cl)c([N+](=O)[O-])c1,45.1%
9,COc1ccc(CN2[C@H](C(=O)NCc3ccc(C(=O)NO)cc3)Cc3c([nH]c4ccccc34)[C@H]2C2CC2)cc1,32.6%
10,O=C(NO)c1ccc(CNC(=O)[C@H]2Cc3c([nH]c4ccccc34)[C@H](c3ccc(Cl)cc3)N2)cc1,6.12% (active)
11,O=C(Cn1nc(-c2ccccc2)ccc1=O)NN1C(=O)c2ccccc2C1=O,73.4%
12,OCc1[nH]nc2cc(Nc3ncc4ccc(Br)c(OC5CCC(O)CC5)c4n3)ccc12 (stereo not drawn),-28.5% (active)
13,COc1cc2c3c(n(CCCNCCO)c(=O)c2cc1OC)-c1nc2c(cc1C3=O)OCO2,65.6%
14,COc1ccc(CN2[C@H](C(=O)NCCCCCCC(=O)NO)Cc3c([nH]c4ccccc34)[C@H]2C2CC2)cc1,-1.3% (active)
15,COc1ccc(C2N(c3ccc(Br)cc3)N=C(C(C)=O)N2[C@H]2[C@H](OC(C)=O)O[C@H](COC(C)=O)[C@@H](OC(C)=O)[C@@H]2OC(C)=O)cc1 (stereo partly drawn),63.3%
16,CN1C(=O)N(C)C2SC(N/N=C/c3cccs3)=NC21 (stereo not drawn),25.3%
17,Cc1cc(C)nc(/N=C(\N)Nc2ccc(S(=O)(=O)Nc3nc(C)cc(C)n3)cc2)n1,103%
18,O=C(Cc1ccc2c(c1)CN(C1CCC(=O)NC1=O)C2=O)NCCc1ccccc1 (stereo not drawn),-5.24% (active)
19,CCNCCCn1c2c(c3cc(OC)c(OC)cc3c1=O)C(=O)c1cc3c(nc1-2)OCO3,97.4%
20,O=C(CNc1nc(-c2ccccc2)cs1)Nc1ccc(Cl)cc1[N+](=O)[O-],-18.3% (active)
21,Cc1ccc2nc(-c3ccc(-c4nnc(SCC(=O)Nc5ccc(Cl)cc5)o4)cc3)[nH]c2c1,40.5%
22,Cc1ccc(C(=O)NNC(=O)CSc2nc3ccccc3c(=O)[nH]2)cc1,97.5%
23,CN(C)CCNC(=O)OCCCCOc1cc(O)c2c(=O)cc(-c3ccccc3)oc2c1,40.7%
24,CCCCSc1nc(Nc2ccc(/C(C)=N/NC(N)=S)cc2)c(C#N)c(-c2ccccc2)n1,43.6%
25,O=c1[nH]c2ccccc2cc1CSc1ccc(Nc2nccc(-c3ccc4c(c3)OCO4)n2)cc1,41.3%
26,COc1cc2oc(-c3cccc(C(=O)Nc4ccc(Cl)cc4)c3)cc(=O)c2c(OCCNC(=O)CNC(=O)OC(C)(C)C)c1OC,62.8%
27,Cc1ccc2nc(-c3ccc(-c4nnc(SCC(=O)Nc5ccc(Br)cc5)o4)cc3)[nH]c2c1,70.8%
28,COc1ccc(CN2[C@@H](C(=O)NCc3ccc(C(=O)NO)cc3)Cc3c([nH]c4ccccc34)[C@@H]2C)cc1,-5.59% (active)
29,O=C(CNc1nc(-c2ccccc2)cs1)Nc1cccc(Cl)c1,32.4%
